Data taken from PubChem BioAssay (NCI).
The panel holds about 79,000 compounds, 15% with a hit somewhere; the sample as a whole holds those more often. Calls of active or inactive are those of the source. No stated cut-off is given here; in the data, active means growth inhibition above about 70%; inactive means the rest.

Tests used:
[1] = NCI Yeast Anticancer Drug Screen. Data for the rad50 strain (AID 155);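 further: 0% = growth of vehicle-only cultures of the same strain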; settings: S. cerevisiae rad50 strain growth inhibition, hits give high values; at 50.0 µM unless noted
Outline: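 Compounds were tested on a yeast strain with an engineered DNA damage repair alteration; the reported value is growth inhibition normalised to vehicle treatment.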

[2] = NCI Yeast Anticancer Drug Screen. Data for the mec2-1 strain (AID 157); settings: S. cerevisiae mec2-1 strain, hits give high values; at 50.0 µM unless noted
Outline: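 Mutant yeast (mec2-1) grown with compound; growth inhibition relative to vehicle control reported.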

[3] = NCI Yeast Anticancer Drug Screen. Data for the sgs1 mgt1 strain (AID 161);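 further: 0% = growth of cultures given vehicle only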; settings: S. cerevisiae sgs1 mgt1 strain, hits give high values; at 50.0 µM unless noted
Outline: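 Compounds are added to genetically altered yeast, and growth is compared with cultures given vehicle alone to give percent inhibition.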

[4] = NCI Yeast Anticancer Drug Screen. Data for the cln2 rad14 strain (AID 165);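 further: 0% = growth equal to vehicle treated cultures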; settings: S. cerevisiae cln2 rad14 strain, hits give high values; at 50.0 µM unless noted
Outline: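 Readout is yeast growth inhibition versus vehicle-treated controls, using a strain with cln2 and rad14 alterations exposed to compound.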

[5] = NCI Yeast Anticancer Drug Screen. Data for the bub3 strain (AID 167); settings: S. cerevisiae bub3 mutant strain, hits give high values; at 50.0 µM unless noted
Outline: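 Growth of a checkpoint-deficient yeast mutant is measured after compound exposure. Values represent inhibition relative to vehicle.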

[6] = NCI Yeast Anticancer Drug Screen. Data for the mlh1 rad18 strain (AID 175); settings: S. cerevisiae mlh1 rad18 strain growth inhibition, hits give high values; at 50.0 µM unless noted
Outline: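 Genetically defined yeast (DNA repair-deficient) exposed to compounds; growth inhibition determined relative to vehicle.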

Measured: growth inhibition

COc1cc(C2NC(C(=O)O)CS2)cc(OC)c1OC (centres undefined)
inactive: [1] -22.4% | [2] -14.7% | [3] 0.5% | [4] -19.1% | [5] -9.2% | [6] -5.85%

C=C(CC(O)(C(F)(F)F)C(F)(F)F)CC(O)(C(F)(F)F)C(F)(F)F
inactive: [1] 64.8% | [3] 63.9% | [4] 65.6%
active: [2] 94.5% | [5] 95% | [6] 95%

Cc1ccc2nc(Sc3c([N+](=O)[O-])ncn3C)[nH]c2c1
inactive: [1] -16.1% | [2] -16.4% | [3] -18.2% | [4] 5.75% | [5] -20.7% | [6] -25.4%

N#Cc1ccccc1NC(=O)C(=O)c1c(O)c2ccccc2oc1=O
inactive: [1] -13.8% | [2] -6.8% | [3] -16.1% | [4] -16.9% | [5] -12.2% | [6] -25%
